Screening results deposited in PubChem BioAssay by University of Kansas High Throughput Screening Laboratory.
An excerpt weighted towards active compounds, which were near 3.6% of everything screened.
mHTT-CaM PPI inh = disrupts binding of mutant huntingtin to calmodulin; AlphaScreen His-mHTT/GST-CaM binding, luminescence; inhibition, % at 15 µM; hit rate 3.6% among 190,000; P42858; AID 1671202
Target sequence (P42858 whole entry, looked up, change not shown): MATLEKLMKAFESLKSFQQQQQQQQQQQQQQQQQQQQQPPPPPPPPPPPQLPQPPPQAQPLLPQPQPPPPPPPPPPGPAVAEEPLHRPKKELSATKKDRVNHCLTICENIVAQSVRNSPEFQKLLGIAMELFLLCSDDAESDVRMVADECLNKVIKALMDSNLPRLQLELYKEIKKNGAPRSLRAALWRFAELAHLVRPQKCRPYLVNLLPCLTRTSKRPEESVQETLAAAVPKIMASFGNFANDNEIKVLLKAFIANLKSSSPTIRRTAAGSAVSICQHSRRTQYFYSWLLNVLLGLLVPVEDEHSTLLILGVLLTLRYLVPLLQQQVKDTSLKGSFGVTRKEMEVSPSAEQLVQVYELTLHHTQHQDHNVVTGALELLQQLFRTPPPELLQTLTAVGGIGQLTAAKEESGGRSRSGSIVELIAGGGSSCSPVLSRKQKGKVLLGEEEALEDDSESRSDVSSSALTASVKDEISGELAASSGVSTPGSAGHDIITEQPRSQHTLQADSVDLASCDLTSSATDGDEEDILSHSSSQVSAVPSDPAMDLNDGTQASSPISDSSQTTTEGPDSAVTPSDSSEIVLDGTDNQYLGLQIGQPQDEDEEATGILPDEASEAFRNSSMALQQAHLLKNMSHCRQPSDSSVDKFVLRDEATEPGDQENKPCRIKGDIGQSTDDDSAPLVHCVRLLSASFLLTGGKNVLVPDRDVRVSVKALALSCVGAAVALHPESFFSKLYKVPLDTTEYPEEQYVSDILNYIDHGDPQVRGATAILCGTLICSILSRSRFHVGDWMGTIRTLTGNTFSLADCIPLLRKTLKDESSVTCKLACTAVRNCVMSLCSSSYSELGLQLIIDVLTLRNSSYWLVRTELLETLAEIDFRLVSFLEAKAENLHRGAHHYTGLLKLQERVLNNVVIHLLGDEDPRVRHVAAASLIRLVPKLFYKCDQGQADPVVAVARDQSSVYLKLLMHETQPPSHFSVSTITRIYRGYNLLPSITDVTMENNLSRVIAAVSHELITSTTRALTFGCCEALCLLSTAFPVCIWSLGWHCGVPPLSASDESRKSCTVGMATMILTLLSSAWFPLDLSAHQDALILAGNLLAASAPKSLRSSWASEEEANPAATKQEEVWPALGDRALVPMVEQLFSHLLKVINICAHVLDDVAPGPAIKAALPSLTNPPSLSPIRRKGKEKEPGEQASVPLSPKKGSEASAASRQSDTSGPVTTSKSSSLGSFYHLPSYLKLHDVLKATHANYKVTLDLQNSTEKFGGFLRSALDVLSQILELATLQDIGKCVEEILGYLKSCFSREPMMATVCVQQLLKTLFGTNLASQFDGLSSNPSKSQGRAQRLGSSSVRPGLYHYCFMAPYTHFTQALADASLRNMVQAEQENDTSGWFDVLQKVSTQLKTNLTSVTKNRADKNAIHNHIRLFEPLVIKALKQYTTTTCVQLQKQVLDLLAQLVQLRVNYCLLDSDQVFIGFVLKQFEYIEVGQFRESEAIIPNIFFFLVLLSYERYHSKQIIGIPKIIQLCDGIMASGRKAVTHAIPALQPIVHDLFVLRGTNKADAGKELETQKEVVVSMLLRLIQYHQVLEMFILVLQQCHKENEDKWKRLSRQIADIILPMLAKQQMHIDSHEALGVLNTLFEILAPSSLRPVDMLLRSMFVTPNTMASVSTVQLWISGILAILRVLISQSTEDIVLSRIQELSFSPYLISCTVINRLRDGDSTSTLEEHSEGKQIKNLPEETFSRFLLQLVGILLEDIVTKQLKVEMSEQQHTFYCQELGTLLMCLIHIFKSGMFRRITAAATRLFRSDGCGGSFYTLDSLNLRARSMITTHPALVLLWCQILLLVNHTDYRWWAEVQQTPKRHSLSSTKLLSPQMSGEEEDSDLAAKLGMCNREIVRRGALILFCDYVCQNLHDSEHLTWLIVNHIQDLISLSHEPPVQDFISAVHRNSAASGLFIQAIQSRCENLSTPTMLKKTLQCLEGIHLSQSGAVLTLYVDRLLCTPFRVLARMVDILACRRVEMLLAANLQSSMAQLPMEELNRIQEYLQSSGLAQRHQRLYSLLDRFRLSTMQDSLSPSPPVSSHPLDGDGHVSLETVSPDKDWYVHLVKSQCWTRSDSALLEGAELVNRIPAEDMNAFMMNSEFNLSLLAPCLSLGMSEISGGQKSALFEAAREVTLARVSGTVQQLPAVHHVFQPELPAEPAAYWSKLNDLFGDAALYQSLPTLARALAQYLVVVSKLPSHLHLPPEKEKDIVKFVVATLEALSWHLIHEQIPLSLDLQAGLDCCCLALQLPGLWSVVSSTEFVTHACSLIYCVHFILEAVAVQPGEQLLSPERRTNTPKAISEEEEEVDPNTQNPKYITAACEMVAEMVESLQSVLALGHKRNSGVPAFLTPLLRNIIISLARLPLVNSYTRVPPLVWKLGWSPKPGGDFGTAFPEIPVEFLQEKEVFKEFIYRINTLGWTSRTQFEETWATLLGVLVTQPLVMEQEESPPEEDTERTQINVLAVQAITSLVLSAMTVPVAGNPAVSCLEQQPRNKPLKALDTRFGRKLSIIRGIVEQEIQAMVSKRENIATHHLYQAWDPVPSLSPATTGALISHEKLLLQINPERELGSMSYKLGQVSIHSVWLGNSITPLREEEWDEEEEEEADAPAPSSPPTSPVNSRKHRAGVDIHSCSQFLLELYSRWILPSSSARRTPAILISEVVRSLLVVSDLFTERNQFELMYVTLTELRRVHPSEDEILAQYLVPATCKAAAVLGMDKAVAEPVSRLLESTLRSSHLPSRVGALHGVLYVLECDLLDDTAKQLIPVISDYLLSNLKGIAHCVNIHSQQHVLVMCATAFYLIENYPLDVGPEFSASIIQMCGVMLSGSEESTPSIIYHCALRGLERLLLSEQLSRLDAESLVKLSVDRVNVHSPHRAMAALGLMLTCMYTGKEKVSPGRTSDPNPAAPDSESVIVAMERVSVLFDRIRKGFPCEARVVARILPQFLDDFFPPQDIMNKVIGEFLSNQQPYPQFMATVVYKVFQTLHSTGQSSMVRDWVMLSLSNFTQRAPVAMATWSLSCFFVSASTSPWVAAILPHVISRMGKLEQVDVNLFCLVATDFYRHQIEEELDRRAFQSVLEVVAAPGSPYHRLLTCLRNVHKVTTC
Pf apPOL block = Pf-apPOL DNA polymerase inhibition. Recombinant Pf-apPOL, molecular beacon fluorescence, 1.5 h. inhibition, % at 10 µM. hit rate 0.25% among 210,000
Of the large screens only hits and unclear results are named; the others gave an inactive call; ! = a repeat was not active. No stated cut-off is given here; in the data, active means inhibition above about 50%; inactive means the rest.

Cc1ccc(C2CC(c3cccn3C)=NN2C(=O)CN(C)C(=O)C2CCC2)cc1 (stereo not drawn)	mHTT-CaM PPI inh 54
Cn1ccnc1SCC(=O)N1c2ccccc2C(C)(c2ccc(Cl)cc2)CC1(C)C (stereo not drawn)	mHTT-CaM PPI inh 61.0
CCN1CCN(Cc2c(O)ccc3c2OC(=CC=Cc2ccccc2)C3=O)CC1	none
CC(=O)Nc1nc(C)c(-c2csc(Nc3ccc(N(C)C)cc3)n2)s1	mHTT-CaM PPI inh 95.9
COC(=O)C1=C(C)NC(=S)NC1C=Cc1ccccc1 (stereo not drawn)	none
COc1ccc(C(=O)N2CCCC(c3nncn3C(C)C)C2)cc1F (stereo not drawn)	none
Clc1cc2c(c3ncccc13)OCN(CCCN1CCOCC1)C2	mHTT-CaM PPI inh 100
O=C(Nc1c2c(nn1-c1ccc([N+](=O)[O-])cc1)CSC2)c1ccc([N+](=O)[O-])cc1	none
CCCC1(C)N=C(c2ccc(Cl)cc2)CC(c2cccc(OC)c2O)N1 (stereo not drawn)	mHTT-CaM PPI inh 88.0
CCOc1ccccc1NC(=O)c1c[nH]c(=O)n(-c2ccc(F)cc2)c1=O	mHTT-CaM PPI inh 72.4
CCOc1ccc(NC(=O)c2c(NC(=O)CNCC3CCCO3)sc3c2CCC3)cc1 (stereo not drawn)	none
Cc1nc2c(oc3nc(-c4ccoc4)c4c(c32)CC(C)(C)OC4)c(-c2ccccc2)c1C(=O)O	mHTT-CaM PPI inh 74!
O=C(Nc1ncn[nH]1)c1ccc2nc(-c3ccco3)c(-c3ccco3)nc2c1	none
O=C(Nc1ccc(N=Nc2ccccc2)cc1)c1ccccc1	none
O=C(NCc1cccc(F)c1)N1CC2CC(NS(=O)(=O)c3cccnc3)C1C2 (stereo not drawn)	none
Cc1ccc(S(=O)(=O)Nc2ccc(N(C)C)cc2)cc1	mHTT-CaM PPI inh 54.6
COc1cccc2cc(-c3cc(=O)oc4cc(OC(=O)C(C)C)ccc34)c(=O)oc12	none
O=C(CN(c1cc(C(F)(F)F)ccc1Cl)S(=O)(=O)c1ccccc1)Nc1ccccc1	mHTT-CaM PPI inh 99
O=c1ccc(-c2ccc3c(c2)OCCO3)n[nH]1	none
COc1ccc2nc(-c3ccco3)c(-c3ccco3)nc2c1	mHTT-CaM PPI inh 99
O=C(c1ccccc1)N1CCCC(c2ccnc(-c3ccccc3)n2)C1 (stereo not drawn)	none
Cc1cccc(Nc2nccc(C3CCCN(C(=O)C4CCC4)C3)n2)c1 (stereo not drawn)	none
CCCCNC(=O)C1=Cc2cc(Br)ccc2OC=C1	none
COc1cc(OC)c2c(-c3ccccc3)cc(=O)oc2c1C(CCN1CCCCC1)c1ccc2c(c1)OCO2 (stereo not drawn)	mHTT-CaM PPI inh 99
Cn1cc(C(c2ccc([N+](=O)[O-])o2)c2cn(C)c3ccccc23)c2ccccc21	mHTT-CaM PPI inh 65
COc1cccc(CNC(=O)c2cc(-c3cccnc3)nc3ccccc23)c1	none
CCCCC[C@@H](C)N1C[C@H](COCc2ccccc2)Oc2cc(N3CCC[C@H]3C(N)=O)ccc2S1(=O)=O	none
COc1ccc(C2(CNC(=O)c3ccc(OC)c([N+](=O)[O-])c3)CCCC2)cc1OC	none
O=C(NCc1ccccc1)N1CCC(CCOc2cccnc2)CC1	none
O=C(c1cc2cn(C3CC3)cc2s1)N1CCN(C2CCCCC2)CC1	mHTT-CaM PPI inh 55
CC1Cn2cc(-c3ccc([N+](=O)[O-])cc3)nc2S1 (stereo not drawn)	Pf apPOL block 51
CCCNC(=O)c1cnc(-c2ccccc2)nc1N1CCSCC1	none
COc1ccc2nc(NC(=O)C3CC(=O)N(c4cccc(NC(C)=O)c4)C3)sc2c1 (stereo not drawn)	none
Cc1noc(-c2cccnc2N2CCCN(C(=O)c3ccc(C(C)C)cc3)CC2)n1	none
Cc1nnsc1C(=O)Nc1ccc(CN2CCS(=O)(=O)CC2)cc1	none (no result: mHTT-CaM PPI inh)
CC1=Nc2ccccc2C1=Cc1sc(=O)n(-c2ccccc2)c1O	none
COc1ccc(Cl)cc1S(=O)(=O)NCC(c1cccn1C)N1CCCC1 (stereo not drawn)	none
COc1ccc(-c2nnc(NC(=O)CS(=O)(=O)c3ccc(F)cc3)o2)c(OC)c1	none
Cc1cc(C2CCCN2C(=O)c2ccc3c(c2)OCO3)on1 (stereo not drawn)	none
CC=CC(=O)Oc1cc(C)[nH]c(=O)c1[N+](=O)[O-]	none
COc1ccc(OCC(=O)N2CCc3cn(C)c4cccc(c34)C2)cc1	none
COc1cc(NC(=O)C2CC(=O)N(c3cccc(NC(C)=O)c3)C2)cc(OC)c1OC (stereo not drawn)	none
CC(=NCCN1CCOCC1)c1c(C(F)(F)F)[nH]n(-c2nc3ccccc3s2)c1=O	none
COc1ccccc1CC(=O)NCCc1ccccc1	mHTT-CaM PPI inh 62.6
Cc1cc(Cl)ccc1OCC(=O)Nc1ccc2oc(-c3ccncc3)nc2c1	none
CCCCC1=NN(C(=O)c2cccc(Cl)c2)C(O)(C(F)(F)F)C1 (stereo not drawn)	Pf apPOL block 57
Cc1ccc(C2=NC3(CCN(CC(=O)NCc4ccc(Cl)cc4)CC3)NC2=O)cc1	none
O=C(c1cc2cn(C3CC3)cc2s1)N1CCOCC1	none
Cc1ccc(NC(=O)CC2Nc3cc(C)c(C)cc3NC2=O)c(Br)c1 (stereo not drawn)	mHTT-CaM PPI inh 64!
N#C/C(=C\c1ccc(-c2ccc(Cl)cc2)o1)c1nn(CCO)c(N)c1C#N	mHTT-CaM PPI inh 54
CCCCN1N=C(C(=O)N2CCC(C)CC2)S(=O)(=O)c2ccccc21	none
Fc1ccc(OCC2CN(Cc3cccs3)CCO2)c(F)c1 (stereo not drawn)	none
CN(C)c1ccc(N2CCN(C(=O)c3ccc(S(N)(=O)=O)cc3)CC2)nn1	none
COC(=O)N1C/C=C\C(c2ccc(OC)cc2)N(Cc2ccc(F)cc2)C(=O)C1 (stereo not drawn)	none
COc1ccc(CNC(=O)Cn2nc3c(c2NC(=O)Cc2cccs2)CSC3)cc1	mHTT-CaM PPI inh 66.3
Cc1ccccc1OCc1ccc(-c2nc(C#N)c(NCc3cccnc3)o2)o1	mHTT-CaM PPI inh 54
CNC(=O)c1cc2cc(Br)ccc2oc1=O	none
CC(C)CN1CCC(C(=O)N2CCCC2)CC1	Pf apPOL block 88
Cc1ccc(S(=O)(=O)N2CCN(c3ccc([N+](=O)[O-])c(N4CCN(C)CC4)c3)CC2)cc1	none
CC(=O)C1=C(C)NC(SCC(=O)c2ccc(Cl)cc2)=C(C#N)C1c1cccc([N+](=O)[O-])c1 (stereo not drawn)	none
Cc1c(N=Cc2cc([N+](=O)[O-])c(Cl)cc2Cl)c(=O)n(-c2ccccc2)n1C	none
Cc1ccc(S(=O)(=O)N2CCCC(C)(C(=O)NCc3ccccc3C)C2)cc1C (stereo not drawn)	mHTT-CaM PPI inh 77
CCNC(=O)N1CCCC(c2cccc(C(=O)NCCN3CCCCC3)c2)C1 (stereo not drawn)	none
Cc1ccc(C)n1-c1ccc(C(=O)NN)c(Cl)c1	none
Cc1ccc(S(=O)(=O)N2CCc3c(c(-c4nc(-c5ccccc5)no4)nn3C)C2)cc1C	none
CCOc1ccccc1/C=C1/N=C(c2cc(C)ccc2[N+](=O)[O-])OC1=O	none
C=CCNC(=O)COc1ccc(Br)cc1C	none
CCCC(=O)N1CCN(Cc2noc(-c3ccc(F)cc3)n2)CC1	none
CCN1CCc2c(sc(NC(=O)Nc3ccc(Cl)c(Cl)c3)c2C(N)=O)C1	mHTT-CaM PPI inh 85
O=C(c1n[nH]c2ccccc12)N1CCc2nc3cc(-c4ccccc4)[nH]n3c(=O)c2C1	none
O=C(Nc1ccc(F)cc1)c1cnc(-c2ccc(F)cc2)nc1-c1ccncc1	Pf apPOL block 88.1
